Results as given in the supplement of paper PMC9794691.

Assays:
H1975 [1] = assay: area under confluence curve of osimertinib + compound combination regimen (DTP regrowth); compare to osimertinib-only DTP control AUC of the same experiment (AUC (confluence x time, arbitrary))
In short: (§1)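 EGFR-mutant NSCLC lines went into 48-well plates at 20,000–30,000 cells/well in RPMI 1640 with 10% FBS and were kept at 37 °C, 5% CO2. Cells got either the EGFR inhibitor plus a fixed-dose test compound from the start through the persister stage (10–21 days) and then drug-free medium, or the inhibitor alone followed by the test compound. Medium was changed every 3–4 days until wells given only the inhibitor regrew to confluence. The endpoint was the area under the IncuCyte confluence–time curve, calculated in Prism and reported as the median of triplicates where available.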

HCC2279 [2] = assay: as above
In short: as §1

HCC2935 [3] = assay: as above
In short: as §1

HCC4006 [4] = assay: as above
In short: as §1

HCC827 [5] = assay: as above
In short: as §1

II-18 [6] = assay: as above
In short: as §1

H1975 [7] = assay: area under confluence curve of compound monotherapy; compare to DMSO control AUC of the same experiment (AUC (confluence x time, arbitrary))
In short: (§2)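 Adenocarcinoma lines were grown in RPMI 1640 with 10% FBS at 37 °C and 5% CO2, seeded at 20,000–30,000 cells/well in 48-well plates, and treated the next day with test compound alone at one dose: 1 uM or the highest dose giving <50% parental inhibition. Every 3–4 days the wells were washed with PBS and the drug was refreshed, and medium was drug-free from the DTP stage (10–21 days). IncuCyte tracked confluence until wells given only an EGFR inhibitor regrew. Area under the confluence curve was calculated in Prism, taking the median of triplicates where run, and set beside the vehicle value from the same experiment.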

HCC2279 [8] = assay: as above
In short: as §2

HCC2935 [9] = assay: as above
In short: as §2

HCC4006 [10] = assay: as above
In short: as §2

HCC827 [11] = assay: as above
In short: as §2

II-18 [12] = assay: as above
In short: as §2

COC(=O)c1ccc([C@H]2c3[nH]c4ccccc4c3C[C@H](C(=O)OC)N2C(=O)CCl)cc1 + C=CC(=O)Nc1cc(Nc2nccc(-c3cn(C)c4ccccc34)n2)c(OC)cc1N(C)CCN(C)C [osimertinib]
area under confluence curve (H1975 [1]; test compound dose 100 nM, dosing schedule: sequential, osimertinib-only DTP control AUC in same experiment: 9919, DMSO control AUC in same experiment: 26010): 7660 | area under confluence curve (H1975 [1]; test compound dose 100 nM, dosing schedule: upfront, osimertinib-only DTP control AUC in same experiment: 15327, DMSO control AUC in same experiment: 26010): 13400 | area under confluence curve (HCC2279 [2]; test compound dose 100 nM, dosing schedule: sequential, osimertinib-only DTP control AUC in same experiment: 11520, DMSO control AUC in same experiment: 9426): 13900 | area under confluence curve (HCC2279 [2]; test compound dose 100 nM, dosing schedule: upfront, osimertinib-only DTP control AUC in same experiment: 21942, DMSO control AUC in same experiment: 9426): 20100 | area under confluence curve (HCC2935 [3]; test compound dose 100 nM, dosing schedule: sequential, osimertinib-only DTP control AUC in same experiment: 9121, DMSO control AUC in same experiment: 11459): 5900 | area under confluence curve (HCC2935 [3]; test compound dose 100 nM, dosing schedule: upfront, osimertinib-only DTP control AUC in same experiment: 12748, DMSO control AUC in same experiment: 11459): 6780 | area under confluence curve (HCC4006 [4]; test compound dose 100 nM, dosing schedule: sequential, osimertinib-only DTP control AUC in same experiment: 19238, DMSO control AUC in same experiment: 16638): 19000 | area under confluence curve (HCC4006 [4]; test compound dose 100 nM, dosing schedule: upfront, osimertinib-only DTP control AUC in same experiment: 21234, DMSO control AUC in same experiment: 16638): 21000 | area under confluence curve (HCC827 [5]; test compound dose 100 nM, dosing schedule: sequential, osimertinib-only DTP control AUC in same experiment: 25096, DMSO control AUC in same experiment: 35394): 6740 | area under confluence curve (HCC827 [5]; test compound dose 100 nM, dosing schedule: upfront, osimertinib-only DTP control AUC in same experiment: 27382, DMSO control AUC in same experiment: 35394): 27100 | area under confluence curve (II-18 [6]; test compound dose 100 nM, dosing schedule: sequential, osimertinib-only DTP control AUC in same experiment: 3520, DMSO control AUC in same experiment: 13556): 183 | area under confluence curve (II-18 [6]; test compound dose 100 nM, dosing schedule: upfront, osimertinib-only DTP control AUC in same experiment: 6532, DMSO control AUC in same experiment: 13556): 1800

O=C(NC[C@H](O)CN1CCc2ccccc2C1)c1ccnc(NC2CCC2)c1
area under confluence curve (H1975 [7]; 300 nM, DMSO control AUC in same experiment: 20657): 20400 | area under confluence curve (HCC2279 [8]; 300 nM, DMSO control AUC in same experiment: 40085): 25900 | area under confluence curve (HCC2935 [9]; 300 nM, DMSO control AUC in same experiment: 15413): 16200 | area under confluence curve (HCC4006 [10]; 300 nM, DMSO control AUC in same experiment: 10921): 8430 | area under confluence curve (HCC827 [11]; 300 nM, DMSO control AUC in same experiment: 43928): 45500 | area under confluence curve (II-18 [12]; 300 nM, DMSO control AUC in same experiment: 7080): 8360

Cn1cc(CNCC2CCN(c3ncc(C(=O)NO)cn3)CC2)c2ccccc21 [Quisinostat] + C=CC(=O)Nc1cc(Nc2nccc(-c3cn(C)c4ccccc34)n2)c(OC)cc1N(C)CCN(C)C [osimertinib]
area under confluence curve (H1975 [1]; test compound dose 10 nM, dosing schedule: sequential, osimertinib-only DTP control AUC in same experiment: 15943, DMSO control AUC in same experiment: 20657): 1750 | area under confluence curve (H1975 [1]; test compound dose 10 nM, dosing schedule: upfront, osimertinib-only DTP control AUC in same experiment: 27804, DMSO control AUC in same experiment: 20657): 5730 | area under confluence curve (HCC2279 [2]; test compound dose 10 nM, dosing schedule: sequential, osimertinib-only DTP control AUC in same experiment: 20224, DMSO control AUC in same experiment: 29252): 6370 | area under confluence curve (HCC2279 [2]; test compound dose 10 nM, dosing schedule: upfront, osimertinib-only DTP control AUC in same experiment: 43517, DMSO control AUC in same experiment: 29252): 12400 | area under confluence curve (HCC2935 [3]; test compound dose 10 nM, dosing schedule: sequential, osimertinib-only DTP control AUC in same experiment: 6271, DMSO control AUC in same experiment: 13875): 6600 | area under confluence curve (HCC2935 [3]; test compound dose 10 nM, dosing schedule: upfront, osimertinib-only DTP control AUC in same experiment: 10360, DMSO control AUC in same experiment: 13875): 6240 | area under confluence curve (HCC4006 [4]; test compound dose 10 nM, dosing schedule: sequential, osimertinib-only DTP control AUC in same experiment: 21234, DMSO control AUC in same experiment: 16638): 5480 | area under confluence curve (HCC4006 [4]; test compound dose 10 nM, dosing schedule: upfront, osimertinib-only DTP control AUC in same experiment: 19238, DMSO control AUC in same experiment: 16638): 4030 | area under confluence curve (HCC827 [5]; test compound dose 10 nM, dosing schedule: sequential, osimertinib-only DTP control AUC in same experiment: 8266, DMSO control AUC in same experiment: 27404): 2780 | area under confluence curve (HCC827 [5]; test compound dose 10 nM, dosing schedule: upfront, osimertinib-only DTP control AUC in same experiment: 13929, DMSO control AUC in same experiment: 27404): 4260 | area under confluence curve (II-18 [6]; test compound dose 10 nM, dosing schedule: sequential, osimertinib-only DTP control AUC in same experiment: 21122, DMSO control AUC in same experiment: 7080): 426 | area under confluence curve (II-18 [6]; test compound dose 10 nM, dosing schedule: upfront, osimertinib-only DTP control AUC in same experiment: 22894, DMSO control AUC in same experiment: 7080): 19200

Cc1nc(N2CCC3(CC2)CO[C@@H](C)[C@H]3N)c(CO)nc1-c1cccc(Cl)c1Cl
area under confluence curve (H1975 [7]; 1000 nM, DMSO control AUC in same experiment: 15857): 17200 | area under confluence curve (HCC2279 [8]; 1000 nM, DMSO control AUC in same experiment: 14404): 12100 | area under confluence curve (HCC2935 [9]; 1000 nM, DMSO control AUC in same experiment: 19215): 19100 | area under confluence curve (HCC4006 [10]; 1000 nM, DMSO control AUC in same experiment: 18415): 19200 | area under confluence curve (HCC827 [11]; 1000 nM, DMSO control AUC in same experiment: 21320): 14900 | area under confluence curve (II-18 [12]; 1000 nM, DMSO control AUC in same experiment: 11834): 3600

Cc1nc(N2CCC3(CC2)CO[C@@H](C)[C@H]3N)c(CO)nc1-c1cccc(Cl)c1Cl + C=CC(=O)Nc1cc(Nc2nccc(-c3cn(C)c4ccccc34)n2)c(OC)cc1N(C)CCN(C)C [osimertinib]
area under confluence curve (H1975 [1]; test compound dose 1000 nM, dosing schedule: sequential, osimertinib-only DTP control AUC in same experiment: 22968, DMSO control AUC in same experiment: 15857): 15500 | area under confluence curve (H1975 [1]; test compound dose 1000 nM, dosing schedule: upfront, osimertinib-only DTP control AUC in same experiment: 27164, DMSO control AUC in same experiment: 15857): 17800 | area under confluence curve (HCC2279 [2]; test compound dose 1000 nM, dosing schedule: sequential, osimertinib-only DTP control AUC in same experiment: 26096, DMSO control AUC in same experiment: 14404): 16900 | area under confluence curve (HCC2279 [2]; test compound dose 1000 nM, dosing schedule: upfront, osimertinib-only DTP control AUC in same experiment: 33120, DMSO control AUC in same experiment: 14404): 21000 | area under confluence curve (HCC2935 [3]; test compound dose 1000 nM, dosing schedule: sequential, osimertinib-only DTP control AUC in same experiment: 22314, DMSO control AUC in same experiment: 19215): 19500 | area under confluence curve (HCC2935 [3]; test compound dose 1000 nM, dosing schedule: upfront, osimertinib-only DTP control AUC in same experiment: 29846, DMSO control AUC in same experiment: 19215): 27200 | area under confluence curve (HCC4006 [4]; test compound dose 1000 nM, dosing schedule: sequential, osimertinib-only DTP control AUC in same experiment: 12791, DMSO control AUC in same experiment: 18415): 9900 | area under confluence curve (HCC4006 [4]; test compound dose 1000 nM, dosing schedule: upfront, osimertinib-only DTP control AUC in same experiment: 17269, DMSO control AUC in same experiment: 18415): 14300 | area under confluence curve (HCC827 [5]; test compound dose 1000 nM, dosing schedule: sequential, osimertinib-only DTP control AUC in same experiment: 15330, DMSO control AUC in same experiment: 21320): 6150 | area under confluence curve (HCC827 [5]; test compound dose 1000 nM, dosing schedule: upfront, osimertinib-only DTP control AUC in same experiment: 20798, DMSO control AUC in same experiment: 21320): 13400 | area under confluence curve (II-18 [6]; test compound dose 1000 nM, dosing schedule: sequential, osimertinib-only DTP control AUC in same experiment: 8624, DMSO control AUC in same experiment: 11834): 2640 | area under confluence curve (II-18 [6]; test compound dose 1000 nM, dosing schedule: upfront, osimertinib-only DTP control AUC in same experiment: 10856, DMSO control AUC in same experiment: 11834): 3200
